Data taken from PubChem BioAssay (NCATS).
Inconclusive results are not listed. Unmarked numbers belong to inactive results. Active and inactive are the calls of the source. The call rests on the fitted dose curve; in most records, active means well fitted inhibition curve with a large enough effect; inconclusive means small, poorly fitted or top-dose-only effect; inactive means flat fitted curve, though single readings scatter.

System: CRL-7250
Assay: Cytotoxic Profiling of Annotated Libraries Using Quantitative High-Throughput Screening (AID 1296008); further: nearly all actives have a fitted effect of over 60% in size
Conditions: Five cell lines viability, CellTiter-Glo ATP luminescence, 48-72 h; max response: hits give low values
How it was run: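 Compounds were pin-transferred onto cells and incubated 48 or 72 hr at 37 degree Celsius, 95% humidity. CellTiter-Glo was added, plates sat 10 min at room temperature, then ATP-coupled luminescence was imaged as the viability read-out.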
On the % scale 0 is the no-effect control and ±100 the full control effect; potency means the concentration at half of the fitted maximal effect.

Structure (SMILES)	max response	Potency	outcome
CN1Cc2cc(C(=O)N3CCC(C4CCNCC4)CC3)ccc2NC(CC(=O)O)C1=O (stereo not given)	0.285%	–	–
CN1Cc2cc(C(=O)N3CCC(C4CCNCC4)CC3)ccc2N[C@@H](CC(=O)O)C1=O	-4.04%	–	–
CC(C)=CCC/C(C)=C/CC/C(C)=C/CCC(=O)OC/C=C(\C)CCC=C(C)C	-7.77%	–	–
Nc1ccc2cc3ccc(N)cc3nc2c1	–	7.5 µM (active)	–
COc1cc(/C=C/C(N)=O)cc(OC)c1OC	–	–	inactive
NC(=O)NS(=O)(=O)c1ccc(Cl)cc1	–	–	inactive
COC(=O)c1ccc(NC(C)=O)cc1OC	-0.178%	–	–
CCC(=O)O[C@H]1[C@H](O[C@@H]2[C@@H](C)[C@H](O[C@H]3C[C@@](C)(OC)[C@@H](O)[C@H](C)O3)[C@@H](C)C(=O)O[C@H](CC)[C@@](C)(O)[C@H](O)[C@@H](C)C(=O)[C@H](C)C[C@@]2(C)O)O[C@H](C)C[C@@H]1N(C)C	0.377%	–	–
C[N+]1(CC2COC(c3ccccc3)(c3ccccc3)O2)CCCCC1 (stereo not given)	1.41%	–	–
C=CCOc1cc(Cl)ccc1C(=O)NCCN(CC)CC	-3.78%	–	–
CC(C)(C)c1ccc(C(=O)CCCCl)cc1	–	–	inactive
O=C(O)CCCC[P+](c1ccccc1)(c1ccccc1)c1ccccc1	1.78%	–	–
Nc1ncnc2n[nH]c(Nc3ccc(F)cc3)c12	–	10.3 µM (active)	–
CC(NC(CCc1ccccc1)C(=O)O)C(=O)N1C(=O)N(C)CC1C(=O)O (stereo not given)	1.99%	–	–
CCN1CCN(C(=O)N[C@@H](C(=O)N[C@@H]2C(=O)N3[C@@H]2SC(C)(C)[C@H]3C(=O)O)c2ccccc2)C(=O)C1=O	–	–	inactive
